Bioassay records from PubChem.
Many of the other results were omitted from the sample, so hits are more common in it than they were.
ST2 IL33 inh = blocks human ST2 binding to IL-33; Q01638; AlphaLISA ST2-Fc/biotin-IL-33 interaction, 1 h; inhibition, % for hits at 17 µM; hit rate 2.3% among 78,000; AID 1259354; in the data active = inhibition above about 30%
Target sequence (Q01638 whole entry, looked up): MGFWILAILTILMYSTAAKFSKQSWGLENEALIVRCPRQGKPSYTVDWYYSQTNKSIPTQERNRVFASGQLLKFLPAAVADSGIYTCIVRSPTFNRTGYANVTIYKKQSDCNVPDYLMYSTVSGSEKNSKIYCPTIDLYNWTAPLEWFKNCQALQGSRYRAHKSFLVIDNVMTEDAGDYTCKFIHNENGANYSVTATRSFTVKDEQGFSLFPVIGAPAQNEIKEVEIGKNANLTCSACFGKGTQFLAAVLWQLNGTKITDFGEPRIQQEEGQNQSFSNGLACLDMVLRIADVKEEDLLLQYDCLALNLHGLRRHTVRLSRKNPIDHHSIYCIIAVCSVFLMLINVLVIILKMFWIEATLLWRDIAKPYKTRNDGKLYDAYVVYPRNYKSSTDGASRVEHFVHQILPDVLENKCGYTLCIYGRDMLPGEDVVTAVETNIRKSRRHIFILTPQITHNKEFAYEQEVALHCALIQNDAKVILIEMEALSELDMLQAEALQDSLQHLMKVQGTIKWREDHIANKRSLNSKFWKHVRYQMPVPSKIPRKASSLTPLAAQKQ
An asterisk follows results filed as active; i = inactive.

SMILES | ST2 IL33 inh
CCC(=O)Nc1ccc(-c2nc3ncccc3o2)cc1 | i
COCC(=O)N1CCN(S(=O)(=O)c2ccccc2)C[C@H]1C(=O)N[C@H](Cc1c[nH]c2ccccc12)C(N)=O | i
O=C(Nc1ccccc1[N+](=O)[O-])C1C2CCCCC21 (stereo not given) | 39%*
O=c1[nH]c(SCc2cccc(F)c2)nc2c1cnn2-c1ccc(F)cc1 | i
CC(=O)N1c2c(cc(Br)cc2S(=O)(=O)Nc2ccc(C(F)(F)F)cc2)CC1C (stereo not given) | i
COc1cc(Br)cc(/C=C/c2ccc3cccc(O)c3n2)c1O | 38%*
O=C(Nc1cc(-c2nc3ccccc3s2)ccc1Cl)c1ccco1 | 39%*
Cc1cc(C)c2c(=O)cc(C3C(=O)c4ccccc4C3=O)[nH]c2c1 | i
O=[N+]([O-])c1cccc(C2SCCN2S(=O)(=O)c2ccc(Cl)c(Cl)c2)c1 (stereo not given) | i
COc1ccc(OC)c(N=Cc2c(O)c(OC)cc(Br)c2Br)c1 | i
Oc1ccc(C=Nc2ccc3oc(-c4ccc(F)cc4)nc3c2)c(O)c1 | i
Cc1ccc(Nc2cc(C)nc(Nc3ccc(NC(=O)Cc4ccccc4)cc3)n2)cc1 | i
Cc1cc(N(C)C)nc(Nc2ccc(NC(=O)c3ccccc3C)cc2)n1 | 31%*
CC1CC(C)CN(S(=O)(=O)c2ccc(C(=O)Nc3nc(-c4cccs4)cs3)cc2)C1 (stereo not given) | i
Cc1cccc(/C=C2\NC(=O)N(Cc3ccc(Cl)cc3)C2=O)c1 | i
O=C1N/C(=C\c2ccc(Br)cc2)C(=O)N1Cc1ccc(Cl)cc1 | i
O=C(CS(=O)(=O)c1cn(Cc2ccccc2Cl)c2ccccc12)N1CCCCCC1 | i
CC(C)N1C(=O)S/C(=C\c2ccc(-c3cccc(C(=O)O)c3)o2)C1=O | i
N#Cc1nc(COc2ccc(Br)cc2)oc1N1CCN(Cc2ccccc2)CC1 | 56%*
Cn1c(C(=O)Nc2cccc(Cl)c2)cc2c(=O)n3ccccc3nc21 | i
O=C(O)CCCCCNC(=O)/C(=C/c1ccc2c(c1)OCO2)NC(=O)c1ccccc1Cl | i
O=C1CCc2cc(S(=O)(=O)N3CCCC3)ccc2N1 | i
C=CCNC(=O)C1CCN(S(=O)(=O)N2CCCCC2)CC1 | i
COc1ccccc1NC(=O)Nc1cccc2cccnc12 | i
COc1cc(OC)c(OC)cc1CN1CCN(Cc2cc(OC)c(OC)cc2[N+](=O)[O-])CC1 | i
SMILES | ST2 IL33 inh
CCCCOC(=O)C1=C(C)Nc2nnnn2C1c1ccc(Cl)cc1 (stereo not given) | i
O=C1C(=O)N(CCc2ccccc2)C(c2ccc(Cl)cc2)C1=C(O)c1ccccc1 (stereo not given) | i
COc1ccccc1NC(=O)c1ccc(F)cc1 | i
C[C@H](C(=O)NCCN1CCOCC1)C1CC[C@@]2(C)Cc3sc(-c4ccccc4)nc3[C@@H](C)[C@@H]2[C@H]1O (stereo not given in full) | i
COc1ccc(C2SCCN2S(=O)(=O)c2ccc([N+](=O)[O-])cc2)cc1OC (stereo not given) | i
CCOc1ccc(NC(=O)c2ccccc2Br)c([N+](=O)[O-])c1 | 36%*
Cc1cccc(NC(=O)/C(C#N)=C/c2cc(C)n(-c3ccc(F)cc3)c2C)c1 | i
O=C(NC[C@H]1O[C@@H](CO)[C@@H](O)[C@H]1N1CCN(c2ncccn2)CC1)N1CCOCC1 | i
COc1cc(/C=C2\C(=O)Nc3ccc(Br)cc32)cc(OC)c1O | i
CCCCn1cnc2cc(NCc3ccc(Br)cc3)ccc21 | i
CN1C[C@@H](NC(=O)C2CCCCC2)C[C@H]1c1nc(-c2ccccc2)no1 | i
O=C(CSc1nc2c(c(=O)n1-c1ccc(Cl)cc1)SCC2)N1CCCc2ccccc21 | i
COc1ccc(-n2nc3c(c2NC(=O)c2cccc(OC)c2)CS(=O)C3)cc1 (stereo not given) | i
O=c1cc(-c2ccc(O)cc2)oc2c(C3OCC(O)C(O)C3O)c(O)c(C3OC(CO)C(O)C(O)C3O)c(O)c12 (stereo not given) | i
Fc1ccc2c(c1)Sc1ccccc1N2 | 36%*
Cc1cc2nc(COc3ccc(Cl)cc3NC(=O)c3ccc4c(c3)OCO4)cc(=O)n2o1 | i
CC(C)OCCCNS(=O)(=O)c1cccs1 | i
COc1cccc(-c2ccc(NC(=O)C3CCCN(Cc4cccc(O)c4)C3)cc2)c1 (stereo not given) | i
COc1ccccc1Oc1nc2c(c(=O)n(C)c(=O)n2C)n1Cc1ccccc1F | 31%*
Cc1[nH]nc(-c2ccccc2)c1Br | i
CCOc1ccc(C(=O)Nc2ccc3oc(-c4cccnc4)nc3c2)cc1[N+](=O)[O-] | i
COc1ccccc1C1C2=C(CC(C)(C)CC2=O)Nc2nc(SCc3ccccc3)[nH]c(=O)c21 (stereo not given) | i
CCN(CC)/C(=C\C(=O)c1ccc([N+](=O)[O-])cc1)c1ccccc1 | 31%*
COCCCNC(=O)C1CCN(CC(C)C)CC1 | i
Cn1c2c(c(=O)n(C)c1=O)C(c1cccc(F)c1)C1=C(N2)c2ccccc2C1=O (stereo not given) | i
SMILES | ST2 IL33 inh
CCOc1ccc2nc(N=Cc3nc(-c4ccc(Br)cc4)oc3O)sc2c1 | i
COc1cc(C(C)=O)ccc1OC(=O)c1ccc(C)cc1 | i
O=C(CSC1=Nc2ccccc2C2=NC(Cc3ccccc3)C(=O)N12)NCc1ccccc1 (stereo not given) | i
CCc1ccc(S(=O)(=O)N2CCSC2c2ccccc2OC)cc1 (stereo not given) | i
Cc1cc(C)cc(CCC(=O)N2CCCC2c2cc(C)no2)c1 (stereo not given) | i
COc1cccc2c1NC(C)(C)C=C2C | 46%*
CC(NC1CCSCC1)c1ccc(-n2cncn2)cc1 (stereo not given) | i
CC(=O)c1cccc(N2CN=c3s/c(=C\c4cccnc4)c(=O)n3C2)c1 | i
CCc1ccc(NC(=O)CN2CCN(Cc3ccccc3C)S2(=O)=O)cc1 | i
c1ccc2[nH]c(CSc3ncnc4ccccc34)nc2c1 | i
O=C(c1ccccc1)c1ccc(/C=C/c2ccccn2)cc1 | 55%*
COc1ccc(N2CCN(Cc3cccnc3)CC2)cc1 | i
O=C1/C(=C/c2ccsc2)CS/C1=C\c1ccsc1 | 39%*
Cn1c(=O)c2c(nc(Oc3ccc4c(c3)OCO4)n2Cc2ccc(Cl)cc2)n(C)c1=O | i
O=[N+]([O-])C1=Cc2cc(Br)cc(Br)c2OC1c1ccc2c(c1)OCO2 (stereo not given) | 60%*
Cc1cc(-c2cccs2)n[nH]1 | i
CCc1ccc(NC(=O)CN2CCCN(Cc3ccccc3)S2(=O)=O)cc1 | i
Cc1ccc(N2C(=O)C(C)SC23C(=O)Nc2ccccc23)cc1 (stereo not given) | i
CC(C)(C)c1ccc(S(N)(=O)=O)cc1 | i
COc1ccc(NC(=O)Cc2c(C(=O)O)[nH]c3ccc(Cl)cc23)cc1Cl | i
COc1cc(Br)c(Br)c(C=Nc2ccc3c(c2)OCCO3)c1O | i
O=C(C1c2ccccc2C(=O)N2CCc3ccccc3C12)N1CCN(c2ccccc2F)CC1 (stereo not given) | i
Cc1ccc(S(=O)(=O)Nc2ccccn2)cc1C | i
Cc1ccnc(NC(c2ccc(N(C)C)cc2)c2ccc3cccnc3c2O)c1 (stereo not given) | 32%*
Cc1ccc(COc2ccc(/C=C3\SC(=O)N(CC(=O)N4CCOCC4)C3=O)cc2)cc1 | i
SMILES | ST2 IL33 inh
O=C(c1ccc([N+](=O)[O-])cc1Cl)N1CCN(c2ncccn2)CC1 | i
Cc1occc1C(=O)NC1CCCc2nc(N3CCC(CO)CC3)ncc21 (stereo not given) | i
O=C(c1ccco1)N1C[C@@H]2C[C@H](C1)c1ccc(-c3ccccc3CN3CCOCC3)c(=O)n1C2 | i
COCCN(Cc1ccccc1C)C(=O)C1CCCC1 | i
CCC(C(=O)Nc1ccc(Nc2nc(C)cc(Nc3ccc(C)cc3)n2)cc1)c1ccccc1 (stereo not given) | 36%*
COC(=O)C1C(=O)C2=C(CC1C)NC(C)=C(C(=O)OCCOC(C)C)C2c1ccc(O)cc1 (stereo not given) | i
